Reference: paper PMC4336329 (PLoS ONE, 2015)
Among all 310,000 compounds or so, about 2,200 (0.71%) showed an effect of 50% or more. The effect is printed as a negative number. Only a selection was taken, and strong results are over-represented in it overall.

biological target: human ether-à-go-go-related gene (hERG) potassium channel (human, UniProt Q12809); assay: primary screen, population patch clamp on CHO cells stably expressing hERG; higher = less effect of the substance
Sequence (Q12809 whole entry, looked up): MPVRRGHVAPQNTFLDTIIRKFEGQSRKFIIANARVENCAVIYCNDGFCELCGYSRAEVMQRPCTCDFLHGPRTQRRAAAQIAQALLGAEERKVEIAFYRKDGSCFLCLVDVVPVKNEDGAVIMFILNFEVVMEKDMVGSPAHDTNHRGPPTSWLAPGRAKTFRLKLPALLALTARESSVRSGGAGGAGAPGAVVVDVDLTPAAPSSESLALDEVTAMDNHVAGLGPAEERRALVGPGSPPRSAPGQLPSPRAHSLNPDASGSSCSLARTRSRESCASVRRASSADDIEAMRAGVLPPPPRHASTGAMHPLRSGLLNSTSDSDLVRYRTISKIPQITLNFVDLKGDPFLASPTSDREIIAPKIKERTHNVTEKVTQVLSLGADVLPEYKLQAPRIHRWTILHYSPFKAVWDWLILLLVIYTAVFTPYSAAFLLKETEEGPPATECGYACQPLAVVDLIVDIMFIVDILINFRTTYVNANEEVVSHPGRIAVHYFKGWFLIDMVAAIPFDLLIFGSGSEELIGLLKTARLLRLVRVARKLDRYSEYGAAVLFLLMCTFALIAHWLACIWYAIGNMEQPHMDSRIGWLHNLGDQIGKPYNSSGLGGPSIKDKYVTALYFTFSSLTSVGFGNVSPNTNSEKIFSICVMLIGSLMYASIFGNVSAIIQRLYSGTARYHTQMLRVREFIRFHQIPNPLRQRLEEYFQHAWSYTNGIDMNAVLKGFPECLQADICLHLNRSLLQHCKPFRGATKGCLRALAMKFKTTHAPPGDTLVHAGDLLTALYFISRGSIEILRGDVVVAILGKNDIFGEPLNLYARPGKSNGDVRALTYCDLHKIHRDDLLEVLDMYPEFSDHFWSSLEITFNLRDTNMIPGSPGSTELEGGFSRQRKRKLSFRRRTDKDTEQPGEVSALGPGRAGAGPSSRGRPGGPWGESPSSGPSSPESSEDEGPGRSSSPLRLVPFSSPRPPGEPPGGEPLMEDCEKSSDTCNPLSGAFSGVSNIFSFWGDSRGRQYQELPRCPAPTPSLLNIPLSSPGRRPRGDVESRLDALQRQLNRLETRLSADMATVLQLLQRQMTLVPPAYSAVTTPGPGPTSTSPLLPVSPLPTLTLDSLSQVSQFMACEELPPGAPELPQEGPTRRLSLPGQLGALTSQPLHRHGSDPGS

Point of comparison: `Cc1[nH]nc2c1C(C(C)c1ccccc1)C(C#N)=C(N)O2` (stereo not shown), “hERG current change (%, negative = inhibition) at 1uM” value 7.79%. Against it:
- COc1ccccc1C(=O)Nc1nnc(-c2ccco2)s1 — higher, 13.9%
- COc1ccccc1NC(=O)Cn1nnc(-c2ccccc2NC(=O)c2ccco2)n1 — higher, 14.7%
- C=CCC1c2cccc(C(=O)O)c2C(=O)N1c1cccc(C)c1 (stereo not shown) — higher, 11.5%
- CN(C)c1ccc(C2CC(=O)C=C(Nc3ccccc3N)C2)cc1 (stereo not shown) — higher, 13.8%
- CCOc1ccc(NC(=O)CCN2CCN(c3ccccc3)CC2)cc1 — lower, 3.48%
- CCOc1ccccc1NC(=O)C(OC(=O)c1ccccc1)c1ccccc1 (stereo not shown) — higher, 32.8%
- Cn1c(Cn2nnc3ccccc32)nnc1SCC(=O)Nc1nccs1 — higher, 10.6%
- CCOC(=O)c1c(NC(=O)CCS(=O)(=O)c2ccccc2)sc2c1CCN(C(C)C)C2.Cl — lower, -64.6%
- CC(C)N1CCc2c(sc(NC(=O)CCS(=O)(=O)c3ccccc3)c2C(N)=O)C1.Cl — lower, -2.04%
- CCOC(=O)c1c(NC(=O)CCS(=O)(=O)c2ccccc2)sc2c1CCN(C)C2.Cl — lower, -9.18%
- CC(=O)c1cc2c(cc1NC(=O)CSc1nc3ccccc3[nH]1)OCO2 — lower, -2.99%
- CN(C)S(=O)(=O)c1cc(NC(=O)CNCCN2CCOCC2)ccc1Cl.O=C(O)C(=O)O — lower, 7.62%
- O=C(c1cc(F)ccc1F)C1CCCN(Cc2cccn2-c2ccccn2)C1 (stereo not shown) — lower, -83.1%
- O=C(c1cc(F)ccc1F)C1CCCN(Cc2cccc(Cl)c2)C1 (stereo not shown) — higher, 8.46%
- COc1ccc(F)cc1C(=O)C1CCCN(Cc2cccn2-c2cccnc2)C1 (stereo not shown) — lower, 5.09%
- COc1ccc(C(=O)C2CCCN(Cc3cccn3-c3ccccn3)C2)cc1F (stereo not shown) — lower, -87.1%
- COc1ccc(C(=O)C2CCCN(Cc3ccc(F)cc3F)C2)cc1F (stereo not shown) — lower, 3.8%
- CCOc1ccccc1CN1CCCC(C(=O)c2cc(F)ccc2F)C1 (stereo not shown) — lower, -16.6%
- COc1ccc(C(=O)C2CCCN(Cc3cn(C)nc3-c3ccccc3)C2)cc1F (stereo not shown) — lower, -19.1%
- O=C(c1cc(F)ccc1F)C1CCCN(CCCc2ccccc2)C1 (stereo not shown) — lower, -76.6%
- COc1ccc(F)cc1C(=O)C1CCCN(Cc2ccc(Oc3ncccn3)cc2)C1 (stereo not shown) — lower, -34.8%
- O=C(C1CCCN(CCCc2ccccc2)C1)N1CCCCC1 (stereo not shown) — lower, -5.07%
- O=C(c1cc(F)ccc1F)C1CCCN(C(=O)CSc2ccccn2)C1 (stereo not shown) — lower, -3.1%
- COc1ccc(F)cc1C(=O)C1CCCN(Cc2cccn2-c2ccccn2)C1 (stereo not shown) — lower, -89.9%
- O=C(Nc1ccc(Cl)cc1)c1cc(S(=O)(=O)N2CCOCC2)cs1 — lower, -7.43%
- COCCCN(Cc1ccco1)C(=O)Cn1ncc2c([nH]c3ccccc32)c1=O — lower, -5.46%
- O=C(N/N=C1/CCc2ccccc21)C1CC1 — lower, 6.47%
- Cc1ccc(CNC(=O)COC(=O)c2ccc(S(=O)(=O)N(C)C)cc2)cc1 — higher, 17.8%
- CCN(CC)c1ccc2ccc(=O)oc2c1 — higher, 7.92%
- O=C(NNC(=O)c1ccc(Cl)c(S(=O)(=O)Nc2ccc(Cl)cc2)c1)c1ccc(=O)[nH]c1 — higher, 14.5%
- COc1ccc(-c2nnc3ccc(SCC(=O)N4CCCCC4)nn23)cc1OC — lower, 6.34%
- Cc1cc2nc(-c3ccc(=O)[nH]c3)n(C)c2cc1C — higher, 11%
- Cc1ccc(-c2csc(NC(=O)c3ccc(F)cc3)c2C(=O)O)cc1 — higher, 16%
- CCOC(=O)C1(C)Oc2ccc(S(=O)(=O)CC)cc2NC1=O (stereo not shown) — higher, 16.3%
- COCCn1nnnc1C(c1ccccn1)N1CCN(c2cc(C)ccc2C)CC1.Cl (stereo not shown) — higher, 9.25%
- Clc1ccc(C2=C3CCCCn4c(-c5ccccc5)c[n+](c43)C2)cc1.[Br-] — lower, -83.1%
- COc1ccc(-c2c[n+]3c4n2CCCCC4=C(c2ccccc2)C3)cc1.[Br-] — lower, -74.7%
- O=C(C[n+]1cc(-c2ccc(Cl)cc2)n2c1CCCCC2)c1ccccc1.[Br-] — lower, -2.53%
- COc1ccc(-n2c(-c3ccc(Br)cc3)c[n+]3c2CCCCC3)cc1.[Br-] — lower, -24.6%
- Clc1ccc(C[n+]2cc(-c3ccccc3)n3c2CCC3)cc1.[Cl-] — lower, 7.34%
- COc1ccc(-c2c[n+]3c4n2CCCCC4=C(c2ccc(Br)cc2)C3)cc1.[Br-] — lower, -79.6%
- COc1ccc(C(=O)C[n+]2cc(-c3ccc(OC)cc3)n3c2CCCC3)cc1.[Br-] — higher, 11.5%
- COc1ccc(-c2c[n+]3c(n2-c2ccccc2)CCCCC3)cc1.[Br-] — lower, 2.74%
- COc1ccc(-c2c[n+](CC(=O)c3ccccc3)c3n2CCCCC3)cc1.[Br-] — higher, 13.7%
- COc1cc2c(cc1OC)CN(S(C)(=O)=O)CC2 — higher, 16.5%
- Fc1cccc(CCN2CCNC[C@@H]2CC2CCCCC2)c1 — lower, 1.12%
- Cc1ccc2oc(C(=O)NCC3CCOCC3)c(C)c2c1 — higher, 10.3%
- Cl.Cn1c(=N)n(CC(O)c2ccco2)c2ccccc21 (stereo not shown) — lower, 1.97%
- CCCn1c(=N)n(CC(O)c2ccco2)c2ccccc21.Cl (stereo not shown) — lower, -13.8%
- Cl.N=c1n(CCN2CCCC2)c2ccccc2n1CC(O)c1ccco1 (stereo not shown) — lower, -3.97%
- CCCCCCCn1c(=N)n(CC(O)c2ccco2)c2ccccc21.Cl (stereo not shown) — lower, -76.8%
- CCn1c(=N)n(CC(O)c2ccco2)c2ccccc21.Cl (stereo not shown) — lower, -7.63%
- CCN(CC)CCn1c(=N)n(CC(O)c2ccco2)c2ccccc21.Cl (stereo not shown) — lower, -54.6%
- O=C(O)C(=O)O.O=[N+]([O-])c1cccc(CN2CCN(Cc3ccc(Cl)cc3)CC2)c1 — lower, -27.2%
- COC(=O)c1cc(NC(=O)C2(S(=O)(=O)c3ccc(C)cc3)CC2)cc(C(=O)OC)c1 — lower, 0.157%
- COc1ccc(O)c(C(=O)c2cc(C#N)c(=O)n(Cc3ccccc3)c2)c1 — higher, 8.35%
- O=C(NCc1ccccc1)C1(C(F)(F)F)C/C(=C\CCO)CCCO1 (stereo not shown) — higher, 14.1%
- Cc1ccc(/C=C2/C(=O)NC(=O)N(CCc3ccc(F)cc3)C2=O)o1 — lower, 2.54%
- CCC1CN(C(=O)N2CCC(C(=O)NCCc3ccccc3)CC2)c2ccccc2O1 (stereo not shown) — higher, 8.85%
- COCCCNC(=O)CCc1nc2cccnc2n1Cc1ccccc1 — lower, -11.9%
- CCCCNC(=O)CCc1nc2cccnc2n1Cc1ccccc1 — lower, -34.7%
- O=C(CCc1nc2cccnc2n1Cc1ccccc1)NCCc1ccc(Cl)cc1 — lower, -65.2%
- Cc1ccc([N+](=O)[O-])cc1N/C=C1\CCCCC1=O — higher, 16.5%
- Cc1ccc(N(CC(=O)NCc2cccnc2)S(C)(=O)=O)cc1C — higher, 12.4%
- COc1ccc(C2=NOC(C(=O)NCc3cccs3)C2)cc1 (stereo not shown) — higher, 21.3%
- N#Cc1ccc(NC(=O)c2cc(S(=O)(=O)N3CCOCC3)ccc2N2CCCC2)cc1 — lower, -58.9%
- NC(=O)c1ccc(NC(=O)c2cc(S(=O)(=O)N3CCCCC3)ccc2N2CCOCC2)cc1 — higher, 13.4%
- O=C(Nc1ccccc1Cl)c1cc(S(=O)(=O)N2CCCCC2)ccc1N1CCOCC1 — lower, -5.21%
- CS(=O)(=O)c1ccc(Cl)c(NC(=O)c2cc(S(=O)(=O)N3CCOCC3)ccc2N2CCCC2)c1 — lower, -60.2%
- O=C(Nc1ccccc1N1CCCC1)c1cc(S(=O)(=O)N2CCOCC2)ccc1Cl — lower, -9.58%
- O=C(Nc1ccccc1)c1cc(S(=O)(=O)N2CCCCC2)ccc1N1CCOCC1 — higher, 12.6%
- CNC(=O)c1ccc(NC(=O)c2cc(S(=O)(=O)N3CCOCC3)ccc2N2CCCC2)cc1 — higher, 13.5%
- O=C(Nc1ccccc1N1CCCCC1)c1cc(S(=O)(=O)N2CCOCC2)ccc1Cl — lower, 7.72%
- NC(=O)c1ccccc1NC(=O)c1cc(S(=O)(=O)N2CCCCC2)ccc1N1CCOCC1 — lower, -60.5%
- CC1=NN(c2ccc(C(=O)O)cc2)C(=O)/C1=C/c1ccc(-c2ccccc2F)o1 — higher, 15.2%
- C=CCOc1cccc(C(=O)N2CCC(CCC(=O)NC3CC3)CC2)c1 — higher, 12.6%
- Cn1c(SCC(=O)N/N=C/C=C\c2ccco2)nc2ccccc21 — lower, -13.7%
- O=C(Nn1c(O)c(C=C2N=c3ccccc3=N2)sc1=S)c1ccccc1Cl — lower, 0.388%
- Cc1ccc(-c2nnn(CC(=O)N(c3ccc4c(c3)OCCO4)C(C(=O)NCC3CCCO3)c3ccc(F)cc3)n2)o1 (stereo not shown) — higher, 10.9%
- O=C(O)c1ccc(S(=O)(=O)NC2CCCCCC2)cc1 — higher, 13.5%
- O=C(NNC(=O)c1ccccc1[N+](=O)[O-])c1csc(N2CCOCC2)n1 — lower, 0.109%
- CCn1cc(-c2nnnn2-c2ccc(Cl)cc2)c(=O)c2ccccc21 — lower, -16.3%
- Cn1cc(-c2nnnn2-c2ccc(Cl)cc2)c(=O)c2ccccc21 — lower, -66.3%
- Cn1cc(-c2nnnn2-c2ccccc2)c(=O)c2ccccc21 — lower, 1.73%
